Assay [1] is described as follows: Nuclear factor erythroid 2-related factor 2/antioxidant responsive element (Nrf2/ARE) small molecule agonists: qHTS cell viability counter screen in human keratinocytes (AID 1919968; active means well fitted curve in the direction sought with a large enough effect in the repeat runs; an effect the other way counts as inactive or inconclusive; further: nearly all actives have a fitted effect of over 55% in size; further: potency means the concentration at half of the fitted maximal effect). The essentials: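 Cells of the KeratinoSens line were plated at 1,500 per well and left for 5 h before compound transfer from DMSO stocks. After a 23 h incubation (37 C, 5% CO2), CellTiter-Fluor was added. Signal was taken as fluorescence intensity 1 h later.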

The nature of assay [2]: Nuclear factor erythroid 2-related factor 2/antioxidant responsive element (Nrf2/ARE) small molecule agonists: luciferase reporter gene qHTS assay in human keratinocytes (AID 1919969). Further: nearly all actives have a fitted effect of over 35% in size. Further: potency means the concentration at half of the fitted maximal effect. Background: Reporter assays use an easily measured gene product as a stand-in for the process of interest.
Assay [3] addresses Gonadotropin-releasing hormone receptor (Homo sapiens) (UniProt P30968). Description: Human gonadotropin-releasing hormone receptor (GnRHR) small molecule agonists, calcium flux assay in GnRHR-HEK293 cells (AID 1920063). Further: nearly all actives have a fitted effect of over 35% in size. Further: potency means the concentration at half of the fitted maximal effect. The gist of the method:
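Compounds dissolved in DMSO are pin-transferred onto dye-loaded GnRHR-HEK293 cells, which were seeded 18 h before at 37 C/5% CO2. Calcium signal is read as fluorescence intensity at 1 s intervals for 3 min.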

For assay [4], the target named is KiSS-1 receptor (Homo sapiens) (UniProt Q969F8). Description: Human kisspeptin (KISS1R) small molecule agonists, calcium flux assay in KISS1R-HEK293 cells (AID 1920064; active means well fitted curve in the direction sought with a large enough effect in the repeat runs; an effect the other way counts as inactive or inconclusive; further: potency means the concentration at half of the fitted maximal effect). The gist of the method:
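Cell line: HEK293, stable human KISS1R. Dye loading 1 h at 37 C after 18 h culture. Read: kinetic fluorescence, 480/540 nm, 3 min at 1 s intervals.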

The nature of assay [5]: G protein-coupled receptor (GPCR) small molecule agonists, calcium flux assay: HEK293 wild type cell line counter screen (AID 1920065). Further: potency means the concentration at half of the fitted maximal effect. The gist of the method:
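Tox21 10K compounds, 15 concentrations each in triplicate, pin-transferred in DMSO onto dye-loaded cells; kinetic read at 480/540 nm for 3 min, 1 s intervals.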
(Calcium flux is commonly read through the fluorescence of an indicator in the cells.)

A short description of assay [6]: p53 small molecule agonists, cell-based qHTS assay with human liver microsomes (AID 1963577).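 Further: p53 response element beta-lactamase reporter cells with liver microsomes plus NADPH.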 The gist of the method:
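p53RE-bla cells; 5 h settle, 37 C/5% CO2; cpd + HLM 0.5 mg/mL + NADPH 0.5 mg/mL (final); 16 h 37 C; LiveBLAzer 2 h RT dark; fluorescence readout.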
On the technique in general: In qHTS, concentration-response curves come from the screen itself.

The nature of assay [7]: p53 small molecule agonists, cell-based qHTS assay with rat liver microsomes (AID 1963578). The essentials:
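Rat liver microsome activation: microsomes 0.5 mg/mL, NADPH 0.5 mg/mL final; p53RE-bla cells, 16 h 37 C; LiveBLAzer readout, 2 h RT dark.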

A short description of assay [8]: p53 small molecule agonists, cell-based qHTS assay with human liver microsomes: qHTS cell viability counter screen (AID 1963579). Further: nearly all actives have a fitted effect of over 45% in size. Further: potency means the concentration at half of the fitted maximal effect. The essentials: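 Luminescent CellTiter-Glo read-out, 30 min at room temperature, gauged cytotoxicity in p53RE-bla cells exposed 16 h at 37 C to DMSO-dissolved compounds with metabolic activation by human liver microsomes and NADPH, each 0.5 mg/mL final.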

Assay [9] is described as follows: p53 small molecule agonists, cell-based qHTS assay with rat liver microsomes: qHTS cell viability counter screen (AID 1963580). Further: nearly all actives have a fitted effect of over 45% in size. Further: potency means the concentration at half of the fitted maximal effect. The gist of the method:
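Counter screen for cytotoxicity under metabolic activation: rat liver microsomes and NADPH, 0.5 mg/mL final each, added with compounds to p53RE-bla HCT-116 cells; 16 h at 37 C, then ATP luminescence read.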

Assay [10] can be described thus: p53 small molecule agonists, cell-based qHTS assay: qHTS cell viability counter screen (AID 1963581). Further: nearly all actives have a fitted effect of over 45% in size. Further: potency means the concentration at half of the fitted maximal effect. The gist of the method: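 ATP content measured by luminescence in HCT-116 p53RE-bla cells treated 16 h at 37 C, same wells as the reporter screen.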
For assay [11], the target named is 5-hydroxytryptamine receptor 2A (Homo sapiens) (UniProt P28223). The assay can be described thus: 5-hydroxytryptamine receptor 2A (HTR2A) small molecule antagonists, cell-based qHTS assay (AID 1963586). Further: nearly all actives have a fitted effect of over 45% in size. Further: potency means the concentration at half of the fitted maximal effect. The essentials:
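CHO cells stably expressing human HTR2A were plated for 18 h at 37 C, then loaded with calcium dye for 1 h. Compounds were preincubated 5 min at room temperature before DOI (4 nM solution) was added. Kinetic fluorescence was read for 3 min.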

Assay [12] shares this target. The assay can be described thus: 5-hydroxytryptamine receptor 2A (HTR2A) small molecule agonists, cell-based qHTS assay (AID 1963587). Further: nearly all actives have a fitted effect of over 30% in size. Further: potency means the concentration at half of the fitted maximal effect. The essentials: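 HTR2A-CHO cells, plated 18 h at 37 C/5% CO2, dye-loaded 1 h at 37 C; compounds in DMSO added by pin tool (agonist mode). Intracellular calcium flux read as kinetic fluorescence on FDSS over 2 min at 1 s intervals.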

Assay [13] deals with Muscarinic acetylcholine receptor M1 (Homo sapiens) (UniProt P11229). The assay can be described thus: Cholinergic receptor muscarinic 1 (CHRM1) small molecule antagonists, cell-based qHTS assay (AID 1963588). Further: nearly all actives have a fitted effect of over 40% in size. Further: potency means the concentration at half of the fitted maximal effect. The essentials:
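Compounds were tested at 15 concentrations in three independent runs. Dye-loaded CHRM1-CHO cells were exposed 5 min at room temperature before stimulation by acetylcholine added at 50nM. Intracellular calcium was read kinetically on FDSS for 3 min.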

Assay [14] shares this target. The assay can be described thus: Cholinergic receptor muscarinic 1 (CHRM1) small molecule agonists, cell-based qHTS assay (AID 1963589). Further: nearly all actives have a fitted effect of over 35% in size. Further: potency means the concentration at half of the fitted maximal effect. The gist of the method:
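Homogeneous fluorescence calcium flux, agonist mode. Human M1-expressing CHO cells; compound dosed at 15 concentrations, three independent runs; signal sampled every 1 sec.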

Assay [15] in a line: cAMP Responsive Elements (CRE) small molecule agonists, cell-based qHTS assay (AID 1963590). The essentials:
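HEK 293T cells stably bearing CRE-bla were plated at 2,000 cells per well and rested 18 h. Compounds, positive controls or DMSO were added for 3 h at 37 C. LiveBLAzer B/G substrate was then loaded for 2 h at room temperature.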

Assay [16] can be described thus: cAMP Responsive Elements (CRE) small molecule antagonists, cell-based qHTS assay (AID 1963591; active means well fitted inhibition curve with a large enough effect in the signal ratio in the repeat runs, not every such curve was filed as active; the % refers to the signal ratio). The gist of the method:
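First, CRE-bla HEK293T cells settled 18 h at 37 C. Next, compound and 0.25 uM final NKH477 were applied for 3 h. Last, LiveBLAzer B/G substrate was loaded for 2 h at room temperature.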

The target of assay [17] is D(2) dopamine receptor (Homo sapiens) (UniProt P14416). Description: Dopamine D2 receptor (DRD2) small molecule agonists, cell-based qHTS assay (AID 1963594). Further: nearly all actives have a fitted effect of over 35% in size. The gist of the method: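 HEK293 cells stably expressing DRD2 were cultured 24 h at 37 C, then given Ro20-1724 (0.1 mM final) and compounds for 10 min at room temperature. NKH477 (200nM) was then added for 30 min. cAMP was read by HTRF.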

For assay [18] the target is unchanged. Description: Dopamine D2 receptor (DRD2) small molecule antagonists, cell-based qHTS assay (AID 1963595; active means well fitted inhibition curve with a large enough effect in the signal ratio in the repeat runs, with a control signal flat; the % refers to the signal ratio; further: potency means the concentration at half of the fitted maximal effect). The gist of the method:
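HEK293 cells stably expressing DRD2 were preincubated with 0.1 mM Ro20-1724, then with compound for 10 min at room temperature. Cells were stimulated with 200 nM NKH477 plus 12 nM quinpirole for 30 min, and cAMP was read by HTRF.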

A short description of assay [19]: p53 small molecule agonists, cell-based qHTS assay (AID 1963582; active means well fitted activation curve with a large enough effect in the signal ratio in the repeat runs, not every such curve was filed as active; the % refers to the signal ratio). The gist of the method:
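16 h compound exposure (37 C) of p53 response element–bla cells, preceded by 5 h recovery at 37 C/5% CO2; read-out via LiveBLAzer B/G FRET substrate, 2 h RT, fluorescence intensity.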

The target of assay [20] is Beta-2 adrenergic receptor (Homo sapiens) (UniProt P07550). Description: Adrenergic beta2 receptor (ADRB2) small molecule antagonists, cell-based qHTS assay (AID 1963592). Further: nearly all actives have a fitted effect of over 50% in size. Further: potency means the concentration at half of the fitted maximal effect. The essentials: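 Assay format: CHO-ADRB2 cells, 18-20hr seeding at 37C/5% CO2, then compound plus 1nM isoproterenol agonist mix for 0.5hr RT. Homogeneous time-resolved fluorescence cAMP detection after 1hr, expressed as 665/615 nm ratio.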

The structures appear in SMILES notation. Where “and” joins values, the source holds several entries; their conditions need not be identical. Equal values may be shown once. Records with an inconclusive call do not appear. Where a structure was tested more than once in an assay, its records may differ in their call. Calls of active or inactive are those of the source. Unless noted, the call rests on the fitted dose curve.

KiSS-1 receptor (Homo sapiens), sequence (Q969F8 whole entry, looked up): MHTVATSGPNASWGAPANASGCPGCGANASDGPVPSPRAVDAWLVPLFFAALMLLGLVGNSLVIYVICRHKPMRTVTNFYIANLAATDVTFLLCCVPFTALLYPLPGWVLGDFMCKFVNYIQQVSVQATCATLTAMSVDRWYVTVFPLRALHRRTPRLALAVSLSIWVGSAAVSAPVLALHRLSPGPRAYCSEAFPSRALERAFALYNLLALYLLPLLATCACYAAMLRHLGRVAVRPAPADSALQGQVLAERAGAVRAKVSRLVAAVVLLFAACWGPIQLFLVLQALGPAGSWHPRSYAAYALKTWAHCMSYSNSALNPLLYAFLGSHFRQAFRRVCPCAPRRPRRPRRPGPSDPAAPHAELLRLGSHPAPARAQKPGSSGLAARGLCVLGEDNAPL
Muscarinic acetylcholine receptor M1 (Homo sapiens), sequence (P11229 whole entry, looked up): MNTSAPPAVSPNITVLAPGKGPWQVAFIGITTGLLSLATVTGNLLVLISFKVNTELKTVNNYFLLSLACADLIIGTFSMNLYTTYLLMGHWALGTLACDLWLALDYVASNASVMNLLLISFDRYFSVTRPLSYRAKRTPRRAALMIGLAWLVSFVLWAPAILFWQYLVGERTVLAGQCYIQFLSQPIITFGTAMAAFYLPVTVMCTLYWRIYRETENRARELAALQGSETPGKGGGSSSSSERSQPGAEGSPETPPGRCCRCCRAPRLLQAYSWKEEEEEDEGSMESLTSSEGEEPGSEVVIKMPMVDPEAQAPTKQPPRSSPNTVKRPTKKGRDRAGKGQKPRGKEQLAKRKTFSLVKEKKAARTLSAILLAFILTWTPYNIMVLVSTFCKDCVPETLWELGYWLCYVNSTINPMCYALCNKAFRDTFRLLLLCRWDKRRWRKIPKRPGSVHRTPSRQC
Gonadotropin-releasing hormone receptor (Homo sapiens), sequence (P30968 whole entry, looked up): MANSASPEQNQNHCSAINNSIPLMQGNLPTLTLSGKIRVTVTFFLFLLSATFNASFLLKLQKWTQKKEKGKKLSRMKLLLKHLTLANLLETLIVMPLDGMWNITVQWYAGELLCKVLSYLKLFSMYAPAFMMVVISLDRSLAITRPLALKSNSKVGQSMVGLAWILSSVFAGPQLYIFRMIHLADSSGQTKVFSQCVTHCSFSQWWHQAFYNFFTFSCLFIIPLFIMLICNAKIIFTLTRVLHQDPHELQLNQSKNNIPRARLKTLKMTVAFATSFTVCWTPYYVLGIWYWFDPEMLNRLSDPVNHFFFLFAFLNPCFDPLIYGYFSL
5-hydroxytryptamine receptor 2A (Homo sapiens), sequence (P28223 whole entry, looked up): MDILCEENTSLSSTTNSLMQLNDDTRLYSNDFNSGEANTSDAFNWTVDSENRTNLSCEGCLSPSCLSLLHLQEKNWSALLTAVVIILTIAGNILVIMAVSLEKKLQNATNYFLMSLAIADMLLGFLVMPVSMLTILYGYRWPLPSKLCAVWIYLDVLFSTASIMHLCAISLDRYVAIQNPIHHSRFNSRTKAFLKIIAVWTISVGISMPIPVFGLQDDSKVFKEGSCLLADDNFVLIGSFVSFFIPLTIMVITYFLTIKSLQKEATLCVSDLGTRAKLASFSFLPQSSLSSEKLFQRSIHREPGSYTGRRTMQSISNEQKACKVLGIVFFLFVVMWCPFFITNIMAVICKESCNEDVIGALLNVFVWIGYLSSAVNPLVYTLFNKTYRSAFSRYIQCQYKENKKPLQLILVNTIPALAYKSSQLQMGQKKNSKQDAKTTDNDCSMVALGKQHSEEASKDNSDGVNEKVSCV
D(2) dopamine receptor (Homo sapiens), sequence (P14416 whole entry, looked up): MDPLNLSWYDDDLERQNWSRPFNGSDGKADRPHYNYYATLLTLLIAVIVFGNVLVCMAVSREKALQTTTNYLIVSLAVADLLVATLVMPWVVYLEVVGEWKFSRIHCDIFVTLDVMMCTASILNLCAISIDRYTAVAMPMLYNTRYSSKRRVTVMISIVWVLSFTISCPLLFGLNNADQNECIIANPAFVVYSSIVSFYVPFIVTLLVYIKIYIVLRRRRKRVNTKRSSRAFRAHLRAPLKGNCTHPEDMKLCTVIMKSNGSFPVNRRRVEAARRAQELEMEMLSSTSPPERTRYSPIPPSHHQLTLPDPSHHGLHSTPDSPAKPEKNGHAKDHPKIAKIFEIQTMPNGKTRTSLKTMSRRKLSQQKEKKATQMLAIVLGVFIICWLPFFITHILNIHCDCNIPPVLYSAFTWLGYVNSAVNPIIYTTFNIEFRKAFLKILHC
Beta-2 adrenergic receptor (Homo sapiens), sequence (P07550 whole entry, looked up): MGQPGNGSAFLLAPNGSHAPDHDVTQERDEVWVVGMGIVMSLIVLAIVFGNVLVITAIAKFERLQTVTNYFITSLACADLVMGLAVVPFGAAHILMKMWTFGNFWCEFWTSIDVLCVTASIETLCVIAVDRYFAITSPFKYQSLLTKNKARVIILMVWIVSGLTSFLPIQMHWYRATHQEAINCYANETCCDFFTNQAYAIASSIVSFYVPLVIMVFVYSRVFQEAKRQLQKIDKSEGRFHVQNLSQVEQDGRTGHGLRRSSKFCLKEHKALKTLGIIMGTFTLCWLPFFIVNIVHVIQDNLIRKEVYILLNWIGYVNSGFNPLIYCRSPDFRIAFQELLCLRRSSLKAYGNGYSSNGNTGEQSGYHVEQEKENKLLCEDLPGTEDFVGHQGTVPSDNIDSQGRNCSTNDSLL

Consider `Cc1ccc(O)c(C)c1`, for which the Potency entry in [1], in assay [2], in [3], in [4], in assay [5] and in [6] was “inactive” each time. The Potency result in assay [7], in assay [8], in assay [9], in [10], in [11] and in assay [12] was “inactive” throughout. The Potency result in assay [13], in assay [14], in assay [15], in assay [16], in assay [17] and in [18] was “inactive” throughout.
For the compound `C=CCOC(Cn1ccnc1)c1ccc(Cl)cc1Cl` (stereo unspecified), the Potency in assay [1] is 43.3 µM (active) and 18.8 µM (active); in [2] it was 15.4 µM (active) and 24.3 µM (active) and 8.41 µM (active); in assay [13] it was 5.96 µM (active) and 18.8 µM (active). In addition, the Potency result in assay [3], in assay [4], in assay [5], in [6], in assay [7] and in [8] was “inactive” each time. Further, the Potency entry in assay [9], in [10], in [19], in assay [14], in [15] and in assay [16] was “inactive” in each case. Moreover, the Potency entry in assay [17] and in [18] was “inactive” throughout.
Turning to `C#C[C@]1(O)CC[C@H]2[C@@H]3CCC4=CC(=O)CC[C@]4(C)[C@H]3CC[C@@]21C`, the Potency entry in [1], in [2], in assay [3], in assay [4], in assay [5] and in assay [6] was “inactive” each time. Besides, the Potency entry in assay [7], in assay [8], in assay [9], in assay [10], in [19] and in [15] was “inactive” throughout. The Potency entry in assay [16], in assay [20], in assay [17] and in assay [18] was “inactive” each time.
Take `CCC[CH2][Sn]([Cl])([CH2]CCC)[CH2]CCC`: the Potency in [1] was 244 nM (active) and 486 nM (active); in assay [2] it was 244 nM (active) and 486 nM (active); in [3], 7.78 µM (active) and 38.9 µM (active); in assay [4], 43.6 µM (active); in [5], 34.7 µM (active); in [8] it was 6.48 µM (active) and 5.76 µM (active). For the same compound, the Potency in assay [9] was 4.09 µM (active) and 4.08 µM (active); in assay [10], 1.29 µM (active) and inactive; in [11], 18.8 µM (active); in [12], 11 µM (active) and 34.7 µM (active); in [13] it was 16.8 µM (active); in assay [14] it was 21.9 µM (active) and 38.9 µM (active). Further, the Potency in assay [20] is 1.09 µM (active) and 1.37 µM (active); in assay [18], 15.4 µM (active) and 19.3 µM (active). Further, the Potency entry in [6] and in [7] was “inactive” each time.
For the compound `N#Cc1c(Cl)c(Cl)c(Cl)c(C#N)c1Cl`, the Potency in assay [1] was 2.68 µM (active) and 2.73 µM (active); in [2], 950 nM (active) and 969 nM (active); in assay [8], 25.2 µM (active) and 18.2 µM (active); in [10], 18.2 µM (active); in assay [18], 15.1 µM (active) and 4.86 µM (active). Further, the Potency result in assay [3], in assay [4], in [5], in [6], in assay [7] and in [9] was “inactive” in each case. For the same compound, the Potency entry in [11], in assay [12], in [13], in assay [14], in assay [20] and in assay [17] was “inactive” in each case.
As for `C=CCc1ccc2c(c1)OCO2`, the Potency result in [1], in assay [2], in assay [3], in assay [4], in [5] and in assay [6] was “inactive” in each case. The Potency result in [7], in assay [8], in assay [9], in assay [10], in [19] and in assay [15] was “inactive” each time. Further, the Potency entry in [16], in assay [20], in assay [17] and in [18] was “inactive” each time.
Turning to `O=P1(N(CCCl)CCCl)NCCCO1` (stereo unspecified), the Potency entry in assay [1], in [2], in [3], in assay [4], in assay [5] and in assay [6] was “inactive” in each case. The Potency entry in [7], in [8], in assay [9], in assay [10], in assay [19] and in [15] was “inactive” throughout. Further, the Potency entry in [16], in assay [20], in [17] and in [18] was “inactive” in each case.

These data come from PubChem BioAssay (Tox21).
